In all, about 140,000 compounds went through this assay and about 2,100 (1.5%) were called active. The sample holds actives, similar compounds and a random draw of the others, so the mix is not that of the screen.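 How the source made its calls: active means viability at or under a set limit, the compound median less 4 SD (cut at about 6% in these data); inactive means the rest.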
Assay: primary screen for suppressors of beta-catenin knockout HCT116 cell growth, colon tumor, human (AID 818);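 further: 0% = Hyamine 1622 control at 20 µM and 100% = untreated cell control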
Conditions: CellTiter-Glo, 60 h, at 10 µM, active compounds read low

| Compound | viability |
| --- | --- |
| CCN1CCCC1CNc1ncnc2c1[nH]c1ccc(F)cc12 (stereo not given) | 82.2% (inactive) |
| OCCCN1c2ccccc2Nc2nnc(-c3ccccc3)cc21 | 46.3% (inactive) |
| Cc1cc(C)cc(C(=O)NC(=S)Nc2ccc3[nH]c(=O)[nH]c3c2)c1 | 95.8% (inactive) |
| CC(=O)N1CC(C)c2scc(C)[n+]2-c2ccccc21 (stereo not given) | 91.2% (inactive) |
| CC(=O)NC(C)c1nc2ccccc2n1Cc1ccccc1F (stereo not given) | 102% (inactive) |
| CSc1nc(-c2ccccc2)nc(C(Cl)Cl)n1 | 3.63% (active) |
| COc1cc(Cl)c(C)cc1NC(=O)COC(=O)c1cc(SC)ccc1Cl | 79.6% (inactive) |
| Cc1ccc2[nH]c(=O)c(CC=C(Cl)Cl)c(C)c2c1 | 88.7% (inactive) |
| CCCn1nc(NS(=O)(=O)c2ccccc2)c2cc3cc(C)ccc3nc21 | 91.5% (inactive) |
| O=[N+]([O-])c1ccc(C=Nc2ccc(Cl)cc2Cl)s1 | 3.51% (active) |
| O=C(O)c1cnn2c(C(F)(F)F)cc(-c3ccccc3)nc12 | 96.5% (inactive) |
| Cc1ccc(C(=O)Oc2coc(CSc3nnc(NC(=O)c4cccs4)s3)cc2=O)cc1C | 96.1% (inactive) |
| CCc1ccc(NC(=O)C(C)OC(=O)/C=C/c2cccc([N+](=O)[O-])c2)cc1 (stereo not given) | 90.3% (inactive) |
| COc1ccc(C2Nc3ccccc3C(=O)N2c2ccc(F)cc2)cc1Cn1nnc2ccccc21 (stereo not given) | 69.3% (inactive) |
| CCCC(NS(=O)(=O)c1ccc(OC)cc1)C(=O)O (stereo not given) | 92.4% (inactive) |
| O=C(CN1C(=O)C2C3CCC(C3)C2C1=O)Oc1ccc2ccccc2c1 (stereo not given) | 85.5% (inactive) |
| Cc1cccc(-n2c(C)cc(/C=N\NC(=O)c3cccs3)c2C)c1 | 60.6% (inactive) |
| CCOC(=O)c1cc2n(c1C)-c1ccccc1C2=O | 90.9% (inactive) |
| NS(=O)(=O)c1ccc(NC(=O)COC(=O)C2(c3ccc(F)cc3)CCCC2)cc1 | 82.7% (inactive) |
| Cc1ccc(-c2csc(NNC(=O)c3ccccc3)n2)cc1 | 13.8% (inactive) |
| CC(C)CCNC(=O)c1cccnc1Sc1ccccc1 | 96.4% (inactive) |
| N#C/C(=C\C1=C(N2CCOCC2)C(=C\c2ccccc2)/CC1)C(=O)Nc1ccccc1F | 65.8% (inactive) |

| Compound | viability |
| --- | --- |
| Cc1nc2ccccc2cc1O | 92.2% (inactive) |
| Cc1[nH]n(-c2ccc(Cl)cc2)c(=O)c1/C=N/n1c(C)nc2ccccc2c1=O | 22.4% (inactive) |
| COc1ccc(CCNc2cc(C)nc3c(-c4ccc(Cl)cc4)c(C)nn23)cc1OC | 74.8% (inactive) |
| CCOC(=O)C1=C(c2ccc(OC)cc2)C(=O)c2ccccc2C1=O | 1.16% (active) |
| COC(=O)CN1C(=O)C(O)=C(C(C)=O)C1c1ccc([N+](=O)[O-])cc1 (stereo not given) | 86.9% (inactive) |
| O=C(O)c1cccc(S(=O)(=O)Nc2ccc(O)cc2Sc2nc3ccccc3s2)c1 | 91.9% (inactive) |
| CCCCc1nc(NCCN)c(C#N)c2c1CSC(C)(C)C2 | 1.71% (active) |
| Cc1ccc(-c2nn(-c3ccccc3)cc2/C=N/NC(=O)c2ccc3c(c2)OCO3)cc1 | 36.6% (inactive) |
| CC1Cc2ccccc2N1C(=O)CSc1nnc(-c2ccc(S(=O)(=O)N3CCCC3)cc2)n1C (stereo not given) | 81% (inactive) |
| COc1ccc(NC(=S)NCc2cccs2)c(OC)c1 | 96% (inactive) |
| COc1ccc(C(=O)Nc2c(Cl)cc(Cl)cc2C(=O)N2CCC(C)CC2)cc1 | 77.2% (inactive) |
| CSc1nc2ccccc2cc1/C=C(\C#N)c1ccc(Cl)cc1Cl | 4.22% (active) |
| NC1=NC(=O)S/C1=C\c1ccc(O)cc1 | 78.6% (inactive) |
| CC(=O)CCC(=O)c1ccc2ccccc2c1 | 99.5% (inactive) |
| CCCCOc1ccc(C(=O)NN2CCN(C)CC2)cc1 | 87.1% (inactive) |
| COCCn1c(SCC(=O)Nc2ccc3c(c2)CCC3)nc2ccccc2c1=O | 81.5% (inactive) |
| COc1ccc(NS(=O)(=O)c2cc(NC(=O)/C=C/c3cc(OC)c(OC)c(OC)c3)ccc2N2CCCCC2)cc1 | 89.5% (inactive) |
| COc1ccc(CC(=O)N/N=C(\C)c2ccccn2)cc1 | 3.98% (active) |
| O=C(CC1NCCNC1=O)Nc1cc(Cl)cc(Cl)c1 (stereo not given) | 87.8% (inactive) |
| CCOc1ncccc1C(=O)N(CC)CC(=O)Nc1ccc(NC(C)=O)cc1 | 104% (inactive) |
| CCC(CC)C(=O)N1CCN(c2cccc(C)c2C)CC1 | 43.6% (inactive) |
| COc1ccc(C(=O)O/N=C(\N)Cc2ccc(Cl)cc2Cl)cc1OC | 79.8% (inactive) |

| Compound | viability |
| --- | --- |
| Cc1cc(C)c2nc(SCCC#N)nc(C)c2c1 | 109% (inactive) |
| CCOC(=O)C(NC(=O)CC(C)C)(Nc1sc2c(c1C(N)=O)CCCC2)C(F)(F)F (stereo not given) | 97.2% (inactive) |
| Cc1cc(C)nc(NC(=O)c2cccc([N+](=O)[O-])c2)c1 | 97.8% (inactive) |
| CC1=CC(C)(C)Nc2ccc(OC(=O)CN3C(=O)C4CCCCC4C3=O)cc21 (stereo not given) | 0.52% (active) |
| COc1ccc(C(CCN(Cc2ccc(OC)c(OC)c2)C(=O)CCl)c2ccccc2)cc1 (stereo not given) | 1.9% (active) |
| O=C(Nc1ccc([N+](=O)[O-])cc1)C1(c2ccccc2)CCOCC1 | 94.8% (inactive) |
| Cc1ccc(C(=O)N/C(=C/c2cccnc2)C(=O)O)cc1 | 87.7% (inactive) |
| CN(C)C(=O)c1ccc2c(c1)C1C3CCC(C3)C1C(c1ccccc1)N2 (stereo not given) | 83.3% (inactive) |
| CC(=O)OC(C)C[N+](C)(C)C (stereo not given) | 102% (inactive) |
| COc1ccc(Cl)cc1-n1c(C)cc(C(=O)OCC(=O)N2CC(=O)Nc3ccccc32)c1C | 69.3% (inactive) |
| CSc1nc(C)cc(SC(C(C)=O)C(=O)Nc2ccccc2)n1 (stereo not given) | 88.4% (inactive) |
| Cc1nn(-c2ccccc2)c(-n2cccc2)c1C(=O)O | 95.6% (inactive) |
| CC(=O)COc1ccc2c(-c3ccccc3)cc(=O)oc2c1 | 95.5% (inactive) |
| O=C(NCCN1CCN(Cc2ccccc2)CC1)c1cc2c(=O)[nH]c3ccccc3c2s1 | 1.35% (active) |
| COc1ccc(C2COC(=O)C2=N)c(NC(=O)c2ccccc2)c1 (stereo not given) | 79.1% (inactive) |
| Cc1csc(NC(=O)NC2(C(F)(F)F)Oc3ccccc3O2)n1 | 5.7% (active) |
| FC(F)Oc1ccccc1NC(=S)Nc1cccc(Cl)c1Cl | 94.2% (inactive) |
| CCOc1ccc(C(=O)Nc2nccs2)cc1[N+](=O)[O-] | 94% (inactive) |
| O=C(c1cccc(C(=O)N2CCN(c3ccc(F)cc3)CC2)c1)N1CCN(c2ccc(F)cc2)CC1 | 47.4% (inactive) |
| CC(=O)Nc1ccc(SCC(=O)Nc2ccccc2Oc2ccccc2)cc1 | 86.2% (inactive) |
| O=C(NCc1ccc2c(c1)OCO2)c1ccc2c(c1)C(=O)N(CC1CCCO1)C2=O (stereo not given) | 1.74% (active) |
| Cc1ccc(C)c(NC(=O)CCC(=O)NNC(=O)c2cccs2)c1 | 96.8% (inactive) |

| Compound | viability |
| --- | --- |
| Cc1cccc(N2CCN(C(=O)c3cnn4c(C(F)F)cc(-c5ccccc5)nc34)CC2)c1C | 2.3% (active) |
| CN(C)S(=O)(=O)c1cccc(C(=O)Nc2cccnc2)c1 | 97.9% (inactive) |
| Cc1ccc(C(=O)NCC2CCCO2)o1 (stereo not given) | 106% (inactive) |
| O=c1c2sccc2nc(SCc2cc(=O)n3ccccc3n2)n1-c1ccc(Br)cc1 | 59.1% (inactive) |
| Cc1ccc(CCCOC(=O)C[N+]2(C)CCCC2)cc1 | 97% (inactive) |
| CCCCCCc1cc2cc(-c3nnc(-c4ccccc4)o3)c(=O)oc2cc1O | 1.64% (active) |
| O=C(Cc1ccc(Cl)c(Cl)c1)Nc1ccc(SC(F)F)cc1 | 35.8% (inactive) |
| COc1cccc(NC(=S)NCc2ccco2)c1 | 96.7% (inactive) |
| O=C(CN1CCN(c2ccc(O)cc2)CC1)NC1CCCc2ccccc21 (stereo not given) | 74% (inactive) |
| CCCCn1c(O)c(N=NC(=O)Cn2c(C(F)(F)F)nc3ccccc32)c2ccccc21 | 93.1% (inactive) |
| COc1cccc(CNCCc2c[nH]c3ccccc23)c1OCc1ccccc1F | 0.88% (active) |
| COc1ccc(C(CCNCc2ccccc2F)c2ccc(F)cc2)cc1 (stereo not given) | 9.17% (inactive) |
| Cc1cc(NC(=O)CCC(=O)N(c2cccc(F)c2)C(C(=O)NC2CCCC2)c2ccncc2)no1 (stereo not given) | 94.3% (inactive) |
| Cc1cccc(CSc2ccc(-c3cccs3)nn2)c1 | 75.7% (inactive) |
| Cc1cc(Br)ccc1SCC(=O)OCC(=O)NCc1ccc2c(c1)OCO2 | 85.9% (inactive) |
| CN(C)c1ccc(/C=N/NC(=O)c2ccc(Cn3cc(Br)cn3)o2)cc1 | 103% (inactive) |
| c1ccc2c(c1)C(=NC1CCCCC1)NC2=NC1CCCCC1 | 5.56% (active) |
| COc1ccc2c(-c3ccccc3)cc(SCC(=O)N(C)C3CCS(=O)(=O)C3)nc2c1 (stereo not given) | 81.2% (inactive) |
| Cc1ccc(S(=O)(=O)NCCSc2ccccc2)cc1[N+](=O)[O-] | 104% (inactive) |
